# Residue numbers refer to the chain shown, from its start.
# Tests used:
# Experiment in all cases: PBM; 200 nM protein, PBS
# Conditions in all cases: dsDNA, one strand shown
# [1] = target: CRX (Homo sapiens, UniProt O43186 26-111)
# [2] = target: T1, SIX6 (Homo sapiens, UniProt O95475 114-200, L167I)
# T1 sequence: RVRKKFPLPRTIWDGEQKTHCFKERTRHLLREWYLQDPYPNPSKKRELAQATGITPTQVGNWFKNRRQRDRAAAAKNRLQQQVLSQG
# [3] = target: T2, SIX6 (Homo sapiens, UniProt O95475 114-200, L143V)
# T2 sequence: T1 sequence with L30V, I54L
# [4] = target: ALX4 (Homo sapiens, UniProt Q9H161 200-286)
# Chain of ALX4 (Homo sapiens, UniProt Q9H161 200-286) (Q9H161 200-286): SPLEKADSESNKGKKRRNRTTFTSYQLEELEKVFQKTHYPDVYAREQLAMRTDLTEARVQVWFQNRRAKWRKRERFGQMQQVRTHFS
# [5] = target: T3, SIX6 (Homo sapiens, UniProt O95475 114-200, H141N)
# T3 sequence: T1 sequence with H28N, I54L
# [6] = target: T4, SIX6 (Homo sapiens, UniProt O95475 114-200, T165P)
# T4 sequence: T1 sequence with T52P, I54L
# [7] = target: T5, SIX6 (Homo sapiens, UniProt O95475 114-200, L167M)
# T5 sequence: T1 sequence with I54M
# [8] = target: T6, SIX6 (Homo sapiens, UniProt O95475 114-200, L143M)
# T6 sequence: T1 sequence with L30M, I54L
# [9] = target: T7, SIX6 (Homo sapiens, UniProt O95475 114-200, L143I)
# T7 sequence: T1 sequence with L30I, I54L
# [10] = target: ALX4 (Homo sapiens, UniProt Q9H161 200-286, Q225E)
# Chain of ALX4 (Homo sapiens, UniProt Q9H161 200-286, Q225E) (Q9H161 200-286 Q225E): as the sequence (Q9H161 200-286) above, with Q26E counted along it
# [11] = target: T8, SIX6 (Homo sapiens, UniProt O95475 114-200, T165G)
# T8 sequence: T1 sequence with T52G, I54L
# [12] = target: T9, SIX6 (Homo sapiens, UniProt O95475 114-200, T139Q)
# T9 sequence: T1 sequence with T26Q, I54L
# [13] = target: CRX (Homo sapiens, UniProt O43186 26-111, E42D)
# Chain of CRX (Homo sapiens, UniProt O43186 26-111, E42D) (O43186 26-111 E42D): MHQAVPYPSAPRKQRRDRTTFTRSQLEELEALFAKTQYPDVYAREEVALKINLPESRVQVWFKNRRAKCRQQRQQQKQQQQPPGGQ
# [14] = target: T10, SIX6 (Homo sapiens, UniProt O95475 114-200, T165A)
# T10 sequence: T1 sequence with T52A, I54L
# [15] = target: T11, SIX6 (Homo sapiens, UniProt O95475 114-200, L167V)
# T11 sequence: T1 sequence with I54V
# [16] = target: T12, SIX6 (Homo sapiens, UniProt O95475 114-200)
# T12 sequence: T1 sequence with I54L
# [17] = target: T13, SIX6 (Homo sapiens, UniProt O95475 114-200, T165I)
# T13 sequence: T1 sequence with T52I, I54L
# [18] = target: CRX (Homo sapiens, UniProt O43186 26-111, R41L)
# Chain of CRX (Homo sapiens, UniProt O43186 26-111, R41L) (O43186 26-111 R41L): as the sequence (O43186 26-111 E42D) above, with R16L, D17E counted along it
# [19] = target: T14, VENTX (Homo sapiens, UniProt O95231 78-163, R121Q)
# T14 sequence: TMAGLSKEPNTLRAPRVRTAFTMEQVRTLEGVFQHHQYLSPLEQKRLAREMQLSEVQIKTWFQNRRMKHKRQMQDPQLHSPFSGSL
# [20] = target: T15, VENTX (Homo sapiens, UniProt O95231 78-163, Y115F)
# T15 sequence: T14 sequence with Y38F, Q44R
# [21] = target: VAX1 (Homo sapiens, UniProt Q5SQQ9 86-172)
# Chain of VAX1 (Homo sapiens, UniProt Q5SQQ9 86-172) (Q5SQQ9 86-172): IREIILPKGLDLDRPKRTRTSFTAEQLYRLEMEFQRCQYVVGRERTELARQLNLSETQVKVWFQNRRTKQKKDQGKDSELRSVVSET
# [22] = target: VAX1 (Homo sapiens, UniProt Q5SQQ9 86-172, T142I)
# Chain of VAX1 (Homo sapiens, UniProt Q5SQQ9 86-172, T142I) (Q5SQQ9 86-172 T142I): as the sequence (Q5SQQ9 86-172) above, with T57I counted along it
# [23] = target: VAX1 (Homo sapiens, UniProt Q5SQQ9 86-172, K157R)
# Chain of VAX1 (Homo sapiens, UniProt Q5SQQ9 86-172, K157R) (Q5SQQ9 86-172 K157R): as the sequence (Q5SQQ9 86-172) above, with K72R counted along it
# [24] = target: T16, VENTX (Homo sapiens, UniProt O95231 78-163)
# T16 sequence: T14 sequence with Q44R
# [25] = target: T17, NKX2-4 (Homo sapiens, UniProt Q9H2Z4 175-261, P217L)
# T17 sequence: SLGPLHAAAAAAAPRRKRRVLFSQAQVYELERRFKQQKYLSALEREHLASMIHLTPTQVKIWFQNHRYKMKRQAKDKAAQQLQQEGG
# [26] = target: HOXC10 (Homo sapiens, UniProt Q9NYD6 254-340)
# Chain of HOXC10 (Homo sapiens, UniProt Q9NYD6 254-340) (Q9NYD6 254-340): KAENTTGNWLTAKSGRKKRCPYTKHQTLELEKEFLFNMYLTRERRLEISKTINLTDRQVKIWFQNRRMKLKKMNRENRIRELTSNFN
# [27] = target: T18, NKX2-4 (Homo sapiens, UniProt Q9H2Z4 175-261)
# T18 sequence: T17 sequence with L43P
# [28] = target: HOXA2 (Homo sapiens, UniProt O43364 129-215, R185T)
# Chain of HOXA2 (Homo sapiens, UniProt O43364 129-215, R185T) (O43364 129-215 R185T): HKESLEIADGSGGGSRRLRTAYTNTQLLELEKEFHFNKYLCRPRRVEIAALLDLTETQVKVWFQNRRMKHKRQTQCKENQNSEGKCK
# [29] = target: PITX2 (Homo sapiens, UniProt Q99697 72-157)
# [30] = target: HOXA2 (Homo sapiens, UniProt O43364 129-215, R185K)
# Chain of HOXA2 (Homo sapiens, UniProt O43364 129-215, R185K) (O43364 129-215 R185K): as the sequence (O43364 129-215 R185T) above, with T57K counted along it
# [31] = target: HOXC10 (Homo sapiens, UniProt Q9NYD6 254-340, K271E)
# Chain of HOXC10 (Homo sapiens, UniProt Q9NYD6 254-340, K271E) (Q9NYD6 254-340 K271E): as the sequence (Q9NYD6 254-340) above, with K18E counted along it
# [32] = target: T19, NKX2-4 (Homo sapiens, UniProt Q9H2Z4 175-261, R246Q)
# T19 sequence: T17 sequence with L43P, R72Q
# [33] = target: HOXA2 (Homo sapiens, UniProt O43364 129-215, Y150S)
# Chain of HOXA2 (Homo sapiens, UniProt O43364 129-215, Y150S) (O43364 129-215 Y150S): as the sequence (O43364 129-215 R185T) above, with Y22S, T57R counted along it
# [34] = target: NKX3-2 (Homo sapiens, UniProt P78367 192-278, P234S)
# Chain of NKX3-2 (Homo sapiens, UniProt P78367 192-278, P234S) (P78367 192-278 P234S): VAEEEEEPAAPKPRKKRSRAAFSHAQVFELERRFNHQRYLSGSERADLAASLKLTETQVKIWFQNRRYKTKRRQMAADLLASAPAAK
# [35] = target: HOXA2 (Homo sapiens, UniProt O43364 129-215)
# Chain of HOXA2 (Homo sapiens, UniProt O43364 129-215) (O43364 129-215): as the sequence (O43364 129-215 R185T) above, with T57R counted along it
# [36] = target: NKX3-2 (Homo sapiens, UniProt P78367 192-278)
# Chain of NKX3-2 (Homo sapiens, UniProt P78367 192-278) (P78367 192-278): as the sequence (P78367 192-278 P234S) above, with S43P counted along it
# [37] = target: HOXC9 (Homo sapiens, UniProt P31274 178-260, K195R)
# Chain of HOXC9 (Homo sapiens, UniProt P31274 178-260, K195R) (P31274 178-260 K195R): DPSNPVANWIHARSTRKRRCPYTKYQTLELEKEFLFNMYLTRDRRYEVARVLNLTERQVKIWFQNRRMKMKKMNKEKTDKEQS
# [38] = target: HOXC9 (Homo sapiens, UniProt P31274 178-260)
# Chain of HOXC9 (Homo sapiens, UniProt P31274 178-260) (P31274 178-260): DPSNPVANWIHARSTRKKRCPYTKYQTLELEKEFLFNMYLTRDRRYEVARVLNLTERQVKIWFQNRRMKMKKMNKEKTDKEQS
# [39] = target: ALX1 (Homo sapiens, UniProt Q15699 118-204, L144V)
# Chain of ALX1 (Homo sapiens, UniProt Q15699 118-204, L144V) (Q15699 118-204 L144V): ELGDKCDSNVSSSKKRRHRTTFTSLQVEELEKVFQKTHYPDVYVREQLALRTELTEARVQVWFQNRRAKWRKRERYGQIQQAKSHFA
# [40] = target: HOXC9 (Homo sapiens, UniProt P31274 178-260, R193K)
# Chain of HOXC9 (Homo sapiens, UniProt P31274 178-260, R193K) (P31274 178-260 R193K): as the sequence (P31274 178-260) above, with R16K counted along it
# [41] = target: ALX1 (Homo sapiens, UniProt Q15699 118-204, L144R)
# Chain of ALX1 (Homo sapiens, UniProt Q15699 118-204, L144R) (Q15699 118-204 L144R): as the sequence (Q15699 118-204 L144V) above, with V27R counted along it
# [42] = target: HOXC9 (Homo sapiens, UniProt P31274 178-260, R222W)
# Chain of HOXC9 (Homo sapiens, UniProt P31274 178-260, R222W) (P31274 178-260 R222W): as the sequence (P31274 178-260) above, with R45W counted along it
# [43] = target: ALX1 (Homo sapiens, UniProt Q15699 118-204)
# Chain of ALX1 (Homo sapiens, UniProt Q15699 118-204) (Q15699 118-204): as the sequence (Q15699 118-204 L144V) above, with V27L counted along it
# Chain of CRX (Homo sapiens, UniProt O43186 26-111) (O43186 26-111): as the sequence (O43186 26-111 E42D) above, with D17E counted along it
sequence,measurement,setting,value
CGCACCGC,binding signal,[1],"8.16 upbm affinity estimate (log intensity, higher = more binding, comparable within an allelic series)"
same,binding signal,[2],"8.91 upbm affinity estimate (log intensity, higher = more binding, comparable within an allelic series)"
same,binding signal,[3],"8.89 upbm affinity estimate (log intensity, higher = more binding, comparable within an allelic series)"
same,binding signal,[4],"8.06 upbm affinity estimate (log intensity, higher = more binding, comparable within an allelic series)"
same,binding signal,[5],"8.95 upbm affinity estimate (log intensity, higher = more binding, comparable within an allelic series)"
same,binding signal,[6],"8.88 upbm affinity estimate (log intensity, higher = more binding, comparable within an allelic series)"
same,binding signal,[7],"8.89 upbm affinity estimate (log intensity, higher = more binding, comparable within an allelic series)"
same,binding signal,[8],"8.96 upbm affinity estimate (log intensity, higher = more binding, comparable within an allelic series)"
same,binding signal,[9],"9 upbm affinity estimate (log intensity, higher = more binding, comparable within an allelic series)"
same,binding signal,[10],"8.31 upbm affinity estimate (log intensity, higher = more binding, comparable within an allelic series)"
same,binding signal,[11],"9.05 upbm affinity estimate (log intensity, higher = more binding, comparable within an allelic series)"
same,binding signal,[12],"9.17 upbm affinity estimate (log intensity, higher = more binding, comparable within an allelic series)"
same,binding signal,[13],"8.2 upbm affinity estimate (log intensity, higher = more binding, comparable within an allelic series)"
same,binding signal,[14],"8.98 upbm affinity estimate (log intensity, higher = more binding, comparable within an allelic series)"
same,binding signal,[15],"8.96 upbm affinity estimate (log intensity, higher = more binding, comparable within an allelic series)"
same,binding signal,[16],"8.97 upbm affinity estimate (log intensity, higher = more binding, comparable within an allelic series)"
same,binding signal,[17],"8.85 upbm affinity estimate (log intensity, higher = more binding, comparable within an allelic series)"
same,binding signal,[18],"8.26 upbm affinity estimate (log intensity, higher = more binding, comparable within an allelic series)"
ACAGATTA,binding signal,[1],"12.8 upbm affinity estimate (log intensity, higher = more binding, comparable within an allelic series)"
same,binding signal,[19],"10.5 upbm affinity estimate (log intensity, higher = more binding, comparable within an allelic series)"
same,binding signal,[20],"10.5 upbm affinity estimate (log intensity, higher = more binding, comparable within an allelic series)"
same,binding signal,[13],"12.7 upbm affinity estimate (log intensity, higher = more binding, comparable within an allelic series)"
same,binding signal,[21],"10 upbm affinity estimate (log intensity, higher = more binding, comparable within an allelic series)"
same,binding signal,[22],"9.28 upbm affinity estimate (log intensity, higher = more binding, comparable within an allelic series)"
same,binding signal,[18],"12.6 upbm affinity estimate (log intensity, higher = more binding, comparable within an allelic series)"
same,binding signal,[23],"9.72 upbm affinity estimate (log intensity, higher = more binding, comparable within an allelic series)"
GATTAATA,binding signal,[1],"12.7 upbm affinity estimate (log intensity, higher = more binding, comparable within an allelic series)"
same,binding signal,[19],"11.2 upbm affinity estimate (log intensity, higher = more binding, comparable within an allelic series)"
same,binding signal,[24],"11.8 upbm affinity estimate (log intensity, higher = more binding, comparable within an allelic series)"
same,binding signal,[20],"11 upbm affinity estimate (log intensity, higher = more binding, comparable within an allelic series)"
same,binding signal,[13],"12.7 upbm affinity estimate (log intensity, higher = more binding, comparable within an allelic series)"
CCCCTGGA,binding signal,[1],"8.32 upbm affinity estimate (log intensity, higher = more binding, comparable within an allelic series)"
same,binding signal,[19],"7.92 upbm affinity estimate (log intensity, higher = more binding, comparable within an allelic series)"
same,binding signal,[24],"7.83 upbm affinity estimate (log intensity, higher = more binding, comparable within an allelic series)"
same,binding signal,[20],"8.01 upbm affinity estimate (log intensity, higher = more binding, comparable within an allelic series)"
same,binding signal,[13],"8.46 upbm affinity estimate (log intensity, higher = more binding, comparable within an allelic series)"
same,binding signal,[18],"8.4 upbm affinity estimate (log intensity, higher = more binding, comparable within an allelic series)"
GCCCGGGC,binding signal,[1],"8.05 upbm affinity estimate (log intensity, higher = more binding, comparable within an allelic series)"
same,binding signal,[25],"8.34 upbm affinity estimate (log intensity, higher = more binding, comparable within an allelic series)"
same,binding signal,[26],"9.84 upbm affinity estimate (log intensity, higher = more binding, comparable within an allelic series)"
same,binding signal,[27],"8.35 upbm affinity estimate (log intensity, higher = more binding, comparable within an allelic series)"
same,binding signal,[28],"6.98 upbm affinity estimate (log intensity, higher = more binding, comparable within an allelic series)"
same,binding signal,[13],"8.04 upbm affinity estimate (log intensity, higher = more binding, comparable within an allelic series)"
same,binding signal,[29],"8.05 upbm affinity estimate (log intensity, higher = more binding, comparable within an allelic series)"
same,binding signal,[30],"9.77 upbm affinity estimate (log intensity, higher = more binding, comparable within an allelic series)"
same,binding signal,[31],"10.1 upbm affinity estimate (log intensity, higher = more binding, comparable within an allelic series)"
same,binding signal,[32],"8.33 upbm affinity estimate (log intensity, higher = more binding, comparable within an allelic series)"
same,binding signal,[33],"10.4 upbm affinity estimate (log intensity, higher = more binding, comparable within an allelic series)"
same,binding signal,[34],"9.95 upbm affinity estimate (log intensity, higher = more binding, comparable within an allelic series)"
same,binding signal,[18],"8.04 upbm affinity estimate (log intensity, higher = more binding, comparable within an allelic series)"
same,binding signal,[35],"7.45 upbm affinity estimate (log intensity, higher = more binding, comparable within an allelic series)"
same,binding signal,[36],"9.83 upbm affinity estimate (log intensity, higher = more binding, comparable within an allelic series)"
GACGCGTC,binding signal,[1],"8.63 upbm affinity estimate (log intensity, higher = more binding, comparable within an allelic series)"
same,binding signal,[37],"9.76 upbm affinity estimate (log intensity, higher = more binding, comparable within an allelic series)"
same,binding signal,[13],"8.54 upbm affinity estimate (log intensity, higher = more binding, comparable within an allelic series)"
same,binding signal,[38],"9.79 upbm affinity estimate (log intensity, higher = more binding, comparable within an allelic series)"
same,binding signal,[39],"6.58 upbm affinity estimate (log intensity, higher = more binding, comparable within an allelic series)"
same,binding signal,[40],"9.46 upbm affinity estimate (log intensity, higher = more binding, comparable within an allelic series)"
same,binding signal,[41],"6.43 upbm affinity estimate (log intensity, higher = more binding, comparable within an allelic series)"
same,binding signal,[42],"9.62 upbm affinity estimate (log intensity, higher = more binding, comparable within an allelic series)"
same,binding signal,[18],"8.22 upbm affinity estimate (log intensity, higher = more binding, comparable within an allelic series)"
same,binding signal,[43],"6.73 upbm affinity estimate (log intensity, higher = more binding, comparable within an allelic series)"
ATAATCTG,binding signal,[1],"13 upbm affinity estimate (log intensity, higher = more binding, comparable within an allelic series)"
same,binding signal,[19],"9.97 upbm affinity estimate (log intensity, higher = more binding, comparable within an allelic series)"
same,binding signal,[20],"10.1 upbm affinity estimate (log intensity, higher = more binding, comparable within an allelic series)"
same,binding signal,[13],"13 upbm affinity estimate (log intensity, higher = more binding, comparable within an allelic series)"
same,binding signal,[18],"13 upbm affinity estimate (log intensity, higher = more binding, comparable within an allelic series)"
GAGGTACC,binding signal,[1],"8.08 upbm affinity estimate (log intensity, higher = more binding, comparable within an allelic series)"
same,binding signal,[19],"8.02 upbm affinity estimate (log intensity, higher = more binding, comparable within an allelic series)"
same,binding signal,[24],"8.04 upbm affinity estimate (log intensity, higher = more binding, comparable within an allelic series)"
same,binding signal,[20],"8.14 upbm affinity estimate (log intensity, higher = more binding, comparable within an allelic series)"
same,binding signal,[13],"8.18 upbm affinity estimate (log intensity, higher = more binding, comparable within an allelic series)"
same,binding signal,[18],"8.17 upbm affinity estimate (log intensity, higher = more binding, comparable within an allelic series)"
